Assay results taken from PubChem BioAssay AID1508602 (The Scripps Research Institute Molecular Screening Center, 2020).
Values joined by “and” are separate entries in the source; they are usually repeats but may differ in a detail not shown here. Identical values can stand only once. Screen size: about 650,000 compounds; about 6,800 (1%) were called active. No stated cut-off is given here; in the data, active means activation above about 4.9%; inactive means the rest. What follows is part of a selection rich in actives, with near analogues and random picks from the rest.

target: G-protein coupled receptor 151 (Homo sapiens) (UniProt Q8TDV0); assay: activators of human GPR151, primary screen, cell-based, PathHunter beta-arrestin, luminescence (AID 1508602); conditions: PathHunter beta-arrestin GPR151 cells, at 11.2 µM, stronger effect = higher value;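 further: 0% = median of compound wells and 100% = cells with positive control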
Sequence (Q8TDV0 whole entry, looked up): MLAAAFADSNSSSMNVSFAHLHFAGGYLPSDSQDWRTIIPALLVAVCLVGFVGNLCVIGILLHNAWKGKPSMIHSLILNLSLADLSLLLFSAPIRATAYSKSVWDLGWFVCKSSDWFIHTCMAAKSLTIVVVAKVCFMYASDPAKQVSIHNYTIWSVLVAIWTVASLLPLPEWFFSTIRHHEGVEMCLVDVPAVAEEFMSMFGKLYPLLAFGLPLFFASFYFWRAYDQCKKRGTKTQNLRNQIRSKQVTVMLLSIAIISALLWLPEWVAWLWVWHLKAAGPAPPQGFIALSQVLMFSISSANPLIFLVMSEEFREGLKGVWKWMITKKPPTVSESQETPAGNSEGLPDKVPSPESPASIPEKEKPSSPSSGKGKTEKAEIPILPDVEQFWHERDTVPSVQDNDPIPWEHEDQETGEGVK

Structure (SMILES)	activation
COc1ccc(CCNc2cc(C)nc(NCc3ccc4c(c3)OCO4)n2)cc1	-0.591% (inactive)
Cc1ccc(S(=O)(=O)Oc2ccc(/C=C3\SC(N)=NC3=O)cc2)cc1	-0.455% (inactive)
CCN(CC)S(=O)(=O)c1ccc(N2CCCC2)c(NC(=O)c2ccc([N+](=O)[O-])o2)c1	5.27% (active)
COc1cccc(C(=O)NC(=S)Nc2ccccc2OC)c1	-0.111% (inactive)
CC(C(=O)NCc1ccc(F)cc1)n1c2ccccc2c2cn[nH]c(=O)c21 (centres undefined)	0.149% (inactive)
O=C1N=C(N2CCN(c3ccc([N+](=O)[O-])cc3)CC2)S/C1=C/c1ccccc1	-0.706% (inactive)
C#CCOc1ccc(Br)cc1/C=C1\NC(=S)N(C)C1=O	5.86% (active)
COc1ccc(-c2nc(N)c3[nH]cnc3n2)cc1	-0.0768% (inactive)
O=C(NCCO)c1cnc(NC2CCN(Cc3ccccc3)CC2)s1	7.19% (active)
Cc1ccc([N+](=O)[O-])cc1NC(=O)CC12CC3CC(CC(C3)C1)C2	2.69% (inactive)
O=C(CCc1nc2ccccc2[nH]1)N1CCC2(CC1)OCc1cc(Cl)ccc1O2	-0.0529% (inactive)
Cc1c(C(=O)Oc2ccccc2)sc2ncn(Cc3ccccc3F)c(=O)c12	1.05% (inactive)
Cc1ccnc(NC(=O)Nc2sc3nc4n(c(=O)c3c2C)CCC(C)CC4)c1 (centres undefined)	0.22% (inactive)
Cc1ccc(S(=O)(=O)N2CCN(Cc3ccc(F)cc3)CC2)cc1	-0.354% (inactive)
O=C(N/N=C\c1ccccc1Cl)c1ccccn1	-5.29% (inactive)
O=C(Cn1nc(-c2ccc3c(c2)OCCO3)ccc1=O)Nc1cccc(C(=O)NC2CC2)c1	0.799% (inactive)
COc1ccc(-c2coc3cc(OC4OC(COC5OC(C)C(O)C(O)C5O)C(O)C(O)C4O)cc(O)c3c2=O)cc1 (centres undefined)	-0.0364% (inactive)
CC(C)(C)CN1CCC(Oc2cccc(C(=O)NCC3CC(=O)N(C4CC4)C3)c2)CC1 (centres undefined)	-0.301% (inactive)
Cc1nnc(SCc2ccc(CSc3nnc(C)n3N)cc2)n1N	-2.22% (inactive)
CC(O)CNc1ncnc2c1c(-c1ccccc1)cn2-c1ccc(Cl)cc1 (centres undefined)	-0.64% (inactive)
CCCC1=C(C(=O)OCC)C(c2cccc(F)c2)C(C#N)=C(N)O1 (centres undefined)	0.841% (inactive)
COC(=O)NCCOc1ccc(C(C)(C)C)cc1	0.726% (inactive)
CCCS(=O)(=O)N1CCN=C1SCc1cccc(Cl)c1	-1.49% (inactive)

Structure (SMILES)	activation
COc1ccc(C(=O)CSc2nc3sc4c(c3c(=O)n2-c2ccc(Cl)cn2)CCCC4)c(F)c1	5.7% (active)
CC12c3ccccc3C(c3ccccc31)C1C(=O)N(c3cccc(C(F)(F)F)c3)C(=O)C12 (centres undefined)	1.26% (inactive)
Cc1cccc(C)c1-n1c(N)c(C(=O)NCc2ccccc2)sc1=S	-0.178% (inactive)
Cc1cccc(NC(=O)CSc2nc3[nH]ncc3c(=O)[nH]2)c1	5.01% (active)
COc1ccc2cc(C#N)c(SC)nc2c1	0.673% (inactive)
O=C(Nc1ccc(F)c(F)c1)c1ccc(N2CC3CC(C2)c2cccc(=O)n2C3)c(NC(=O)c2ccc(Br)o2)c1 (centres undefined)	2.62% (inactive)
COc1cccc(C(=O)Nc2ccc(N3CCCC3=O)cc2)c1	-9.98% (inactive)
CCCN1C(=O)c2ccc(C(=O)Nc3ccc(C(C)=O)cc3)cc2C1=O	6.33% (active)
CC(C)C[C@H]1NC(=O)[C@@H]2C[C@H](NCc3cc(F)ccc3F)CN2C1=O	-0.818% (inactive)
Cc1ccnc(-n2c(=O)c3cc4c(=O)n(-c5cc(C)ccn5)c(=O)c4cc3c2=O)c1	-0.463% (inactive)
CC(C)(C)C(=O)/C=C/c1ccccc1O	0.824% (inactive)
COc1ccc2c(c1)C(Cc1csc(C)n1)(c1ccc(F)cc1)C(=O)N2 (centres undefined)	0.748% (inactive)
Nc1nc(NC(=O)/C=C/c2ccccc2)nn1-c1ccccc1	0.0795% (inactive)
C/C(=N/NC(=O)c1ccccc1)c1ccc(F)cc1	-1.24% (inactive)
CCN(CC)C(=O)C1CCCN(c2cccc(C(=O)NCCc3ccc(OC)cc3)n2)C1 (centres undefined)	5.87% (active)
S=C(S)NCCc1c[nH]c2ccccc12	-0.43% (inactive)
O=C1CC[C@@H](CN(Cc2ccccn2)Cc2nc(-c3ccc4c(c3)OCO4)no2)N1	-0.5% (inactive)
O=C1CCC(=O)NCC(=O)NCCOCCNC(=O)CN1	-0.231% (inactive)
COC(=O)c1sccc1N/N=C/c1ccccn1	-4.95% (inactive)
CC(C)C[C@@H]1NC(=O)[C@@H]2C[C@H](NCc3cn(C)nc3-c3ccccc3)CN2C1=O	2.5% (inactive)
COc1cc(Cl)c(C)cc1NC(=O)Cn1cnc2sc(C)c(C)c2c1=O	0.0902% (inactive)
O=C1CCN(Cc2cc(F)cc(F)c2)CCN1Cc1ccc(Cl)s1	-0.0282% (inactive)
CCOc1ccccc1CNCC(C)O (centres undefined)	-1.22% (inactive)

Structure (SMILES)	activation
c1ccc(NCc2cccc3ccccc23)nc1	5.45% (active)
COc1cc(Cl)c(CNCc2ccccc2)cc1OC	-1.13% (inactive)
CC12CCC(C(=O)Nc3cc(Cl)ccc3Cl)(CC1=O)C2(C)C (centres undefined)	-0.262% (inactive)
CCCC(=O)Oc1ccc2c(-c3ccccc3)cc(=O)oc2c1	1.03% (inactive)
CCN(CC)C1CCN(C(=O)c2cc(COc3ccc4ncccc4c3)on2)C1 (centres undefined)	5.71% (active)
Cc1cc(NC(=O)CSc2nnc3c(n2)[nH]c2ccc(S(=O)(=O)N4CCOCC4)cc23)no1	-0.982% (inactive)
CSc1nnc2n(/N=C/c3ccc(F)cc3)cnn12	-3.69% (inactive)
CCOC(=O)c1cc2cc(-c3c(C)oc4cc(OC(C)=O)ccc4c3=O)ccc2o1	6.66% (active)
CC(=O)Oc1cccc(N2C(=O)C3C4c5ccccc5C(C)(c5ccccc54)C3C2=O)c1 (centres undefined)	22.7% (active)
COc1ccc(Nc2nc(-c3ccc(F)cc3)cs2)c(OC)c1	13.1% (active)
COc1ccc(-c2nnc(SCC(=O)NC(N)=O)o2)cc1	0.906% (inactive)
O=S(=O)(c1ccc2c(c1)CCCC2)N1CCOC(c2ccccc2)C1 (centres undefined)	-1.43% (inactive)
Cc1ccc(Cl)cc1NC(=O)CSc1nnc(-c2ccc(N)cc2)n1C	0.746% (inactive)
O=C1NC(=O)c2cc(N3C(=O)c4cccc([N+](=O)[O-])c4C3=O)ccc21	-0.912% (inactive)
CC(=O)Nc1ccc(NC(=O)/C=C\C(=O)O)cc1C	2.3% (inactive)
CCOCCCNC(=O)/C(C#N)=C/c1c(Oc2ccc(CC)cc2)nc2ccccn2c1=O	-7.56% (inactive)
O=C(NCCCN=C1NS(=O)(=O)c2ccccc21)c1ccc(Cl)c(Cl)c1	-0.637% (inactive)
COc1cccc(C(=O)Nc2sc3c(c2C(N)=O)CCCCCC3)c1	6.65% (active)
COc1ccccc1NC(=O)c1c(NCc2cccs2)sc2c1CCCC2	1.25% (inactive)
O=C(Cn1c(NCCCO)nc2ccccc21)c1ccccc1	-1.59% (inactive)
c1ccc(CNc2nc(Nc3ccc(N4CCOCC4)cc3)nc3c2ncn3-c2ccccc2)cc1	1.12% (inactive)
COc1ccc(-c2nnc(SCCC#N)o2)cc1	10.1% (active)
COc1cc(C(C)=Nc2c(C)n(C)n(-c3ccccc3)c2=O)cc(O)c1OC	5.37% (active)

Structure (SMILES)	activation
CCOC(=O)CNC(=O)c1sc2ncn(CC(=O)Nc3ccc(C(C)C)cc3)c(=O)c2c1C	-1.34% (inactive) and -1.19% (inactive)
COCCNc1nc2nonc2nc1N(C)Cc1ccncc1C	8.73% (active)
CC(C)c1ccc(CN[C@H]2C[C@H]3C(=O)N[C@@H](COCc4ccccc4)C(=O)N3C2)cc1	5.83% (active)
COc1ccc(CN2CCNC(=O)C2CC(=O)N2CCCCC2)cc1OC (centres undefined)	1.79% (inactive)
COC(=O)C1=CN(Cc2ccc(OC)cc2)C=C(C(=O)OC)C1c1ccc(O)c(OC)c1	1.75% (inactive)
CN(C)CC(C)(O)c1ccc2c(c1)CN(C(=O)c1cc(-c3ccsc3)n[nH]1)CCO2 (centres undefined)	-0.659% (inactive)
OCCNc1ncnc2nc(-c3ccccc3)[nH]c12	0.187% (inactive)
Cc1cccc(CN2CCN3C(=O)[C@H](Cc4cnc[nH]4)NC(=O)[C@H]3C2)n1	0.592% (inactive)
O=C(NCCc1ccc(N2CCCC2)cc1)c1ccc(F)cc1	0.277% (inactive)
Cc1cc(C)cc(N(C(C)C(=O)Nc2ccc(Cl)cc2)S(C)(=O)=O)c1 (centres undefined)	-1.25% (inactive)
CC12c3ccccc3C(c3ccccc31)C1C(=O)N(c3cccc(C(=O)O)c3)C(=O)C12 (centres undefined)	-0.158% (inactive)
O=C(Nc1cc([N+](=O)[O-])ccc1Cl)c1cc(Cl)ccc1Cl	-0.475% (inactive)
COc1ccc(F)c(CC2(CCC(=O)N(CCO)Cc3ccccc3)CCC(=O)N2)c1 (centres undefined)	-0.346% (inactive)
C=CCC(CC=C)(NC(=O)c1ccc([N+](=O)[O-])cc1)c1ccccc1	2.8% (inactive)
Cc1ccccc1NC(=O)Nn1cnnc1	-0.0585% (inactive)
CC1(c2ccc3ccccc3c2)NC(=O)N(CC(N)=O)C1=O (centres undefined)	-0.0365% (inactive)
CC(C)CC(=O)N1CCc2ccccc2C1	-1.1% (inactive)
CC(C)N(C(=O)CN(C)S(=O)(=O)c1cc(Cl)ccc1Cl)C(C)C	-0.725% (inactive)
CCc1ccc(S(=O)(=O)N2CCCC(C(=O)c3ccc(OC)c(OC)c3)C2)s1 (centres undefined)	0.139% (inactive)
Cc1nnc(SCC(=O)NCc2ccccc2)s1	6.39% (active)
